In PubChem BioAssay (NCI):
This is part of a sample that, as a whole, favours compounds with a hit. Of some 79,000 tested, about 15% had one in any assay. Rule as the data show it: active = growth inhibition above about 70%; inactive = the rest.

Experiments:
[1] = NCI Yeast Anticancer Drug Screen. Data for the rad50 strain (AID 155);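 also: 0% = growth of vehicle-only cultures of the same strain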; details: S. cerevisiae rad50 strain growth inhibition, hits give high values; at 50.0 µM unless noted
How it was run: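 Relative growth inhibition (compound vs vehicle) was measured in yeast with a defined repair-gene alteration.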

[2] = NCI Yeast Anticancer Drug Screen. Data for the mec2-1 strain (AID 157); details: S. cerevisiae mec2-1 strain, hits give high values; at 50.0 µM unless noted
How it was run: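 Yeast mec2-1 mutant treated with compound. Readout: growth inhibition vs vehicle controls.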

[3] = NCI Yeast Anticancer Drug Screen. Data for the sgs1 mgt1 strain (AID 161);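 also: 0% = growth of cultures given vehicle only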; details: S. cerevisiae sgs1 mgt1 strain, hits give high values; at 50.0 µM unless noted
How it was run: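 Mutant yeast exposed to compound; growth scored against vehicle-only wells.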

[4] = NCI Yeast Anticancer Drug Screen. Data for the cln2 rad14 strain (AID 165);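 also: 0% = growth equal to vehicle treated cultures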; details: S. cerevisiae cln2 rad14 strain, hits give high values; at 50.0 µM unless noted
How it was run: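 cln2 rad14 yeast strain; compound exposure; growth inhibition read vs vehicle controls.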

[5] = NCI Yeast Anticancer Drug Screen. Data for the bub3 strain (AID 167); details: S. cerevisiae bub3 mutant strain, hits give high values; at 50.0 µM unless noted
How it was run: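 Screening used yeast with an engineered genetic alteration affecting cell cycle control. Compound-exposed cultures were compared with vehicle cultures, and reduced growth was taken as inhibition.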

[6] = NCI Yeast Anticancer Drug Screen. Data for the mlh1 rad18 strain (AID 175); details: S. cerevisiae mlh1 rad18 strain growth inhibition, hits give high values; at 50.0 µM unless noted
How it was run: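 Yeast w/ defined DNA-repair lesions; compound exposure; growth vs vehicle controls → % inhibition.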

Measured: growth inhibition

[N-]=[N+]=Nc1c2c(nc3ccccc13)CCCC2
inactive: [1] -38.1% | [2] -10.2% | [3] -21.4% | [4] -51.1% | [5] 0.3% | [6] -4.4%

COc1ccccc1/C=C1\C(=O)N(C(=O)c2ccc(NC(C)=O)cc2)N=C1C
inactive: [1] 1.6% | [2] -27.1% | [3] -34.8% | [4] -3.2% | [5] -23.9% | [6] -26.1%

CCC(C(N)=O)c1ccccc1 (stereo not given)
inactive: [1] -16.3% | [2] -5.65% | [3] 13.9% | [4] -6.75% | [5] -3.9% | [6] -3.6%

CCOP(=O)(OCC)/C(=C/n1c(=S)[nH]c2ccccc21)C(=O)OC
inactive: [1] -29.8% | [2] -55.1% | [3] -10% | [4] 0.9% | [5] -0.8% | [6] -22.2%

COc1nc(NC2OC(COC(C)=O)C(OC(C)=O)C(OC(C)=O)C2OC(C)=O)c(N=CC=Nc2c(NC3OC(COC(C)=O)C(OC(C)=O)C(OC(C)=O)C3OC(C)=O)nc(OC)[nH]c2=O)c(=O)[nH]1 (stereo not given)
inactive: [1] -11.3% | [2] -8.45% | [3] -2.65% | [4] -16.8% | [5] -5.6% | [6] -11.5%

CC(C)(CO)C(O)C(=O)NN (stereo not given)
inactive: [1] -2.8% | [2] 2.95% | [3] 8.6% | [4] -6.25% | [5] -3.9% | [6] 3.25%

CCC(C)C(NC(=O)C1CSC(C)(C)N1C=O)C(=O)OC1CCCCC1 (stereo not given)
inactive: [1] 38.9% | [2] -13.2% | [3] 19.1% | [4] -13.2% | [5] -4.9% | [6] 9.55%

Cc1ccc(NC(=O)ON(C)C)cc1
inactive: [1] -1.65% | [2] 11.7% | [3] 8.25% | [4] -81.5% | [5] -18.9% | [6] -24.2%

O=c1[nH][nH]c(=O)c2c([N+](=O)[O-])cccc12
inactive: [1] -17.6% | [2] -8.6% | [3] -3.8% | [4] -37.5% | [5] 0.35% | [6] -0.35%

CCOC(=O)c1c(SCc2ccccc2)nc2c3ccccc3ccn12
inactive: [1] -18.2% | [2] -18.6% | [3] -29.9% | [4] -1.15% | [5] -20.9% | [6] -57.5%

O=C(O)C1(F)CC1(c1ccccc1)c1ccccc1 (stereo not given)
inactive: [1] -4.7% | [2] 9.7% | [3] 14.5% | [4] -38.2% | [5] 5.6% | [6] -7.8%

COc1ccc(-n2c(CCC(=O)O)nc3c2C(=O)c2ccccc2C3=O)cc1
inactive: [1] 31.6% | [2] 17.6% | [3] 34% | [4] 49% | [5] 14.7% | [6] 14.2%

CCOC(=O)c1sc(C(=O)O)cc1-c1cccs1
inactive: [1] 3.9% | [2] 9.65% | [3] 11.5% | [4] -5.6% | [5] -10.6% | [6] 15%

O=C(NC(CO)Cc1ccccc1)OCc1ccccc1 (stereo not given)
inactive: [1] -4.15% | [2] -5.25% | [3] 0% | [4] 5.45% | [5] 8.1% | [6] -7.65%

O=S(=O)(O)c1cc(N=[N+]([O-])c2ccc(N=Nc3ccccc3)cc2S(=O)(=O)O)ccc1/C=C/c1ccc(N=[N+]([O-])c2ccc(N=Nc3ccccc3)cc2S(=O)(=O)O)cc1S(=O)(=O)O
inactive: [1] 28.6% | [2] 11.9% | [3] 9.8% | [4] 7.15% | [5] 0.8% | [6] 50.4%

Cc1[nH]n(-c2ccc(Cl)cc2)c(=O)c1N=Nc1cccc(C(F)(F)F)c1
inactive: [1] 21.8% | [2] 2.05% | [3] 2.1% | [4] 7.45% | [5] -2.05% | [6] 2%

O=C(NC(=O)c1ccccc1)Oc1cccc2ccccc12
inactive: [1] 18.3% | [2] -0.1% | [3] 20.1% | [4] 7.85% | [5] 10.7% | [6] 22.8%

Cc1nc(C(Cl)(Cl)Cl)[nH]c(=O)c1SCCO
inactive: [1] 12.8% | [2] -15.7% | [3] -9.05% | [4] 10.1% | [5] -2.4% | [6] -6.35%

O=Cc1cccc2ccc3cccc(C(=O)Cl)c3c12
inactive: [1] 20.4% | [2] 46.9% | [3] 37.8% | [4] 18% | [5] 62.5% | [6] 32.5%

CC(=O)OC1OC(COC(c2ccccc2)(c2ccccc2)c2ccccc2)C(OC(C)=O)C(OC(C)=O)C1OC(C)=O (stereo not given)
inactive: [1] 12.8% | [2] -8.6% | [3] -6.15% | [4] 6.4% | [5] 1.7% | [6] 24.6%
